# Over roughly 9,900 sequences, “r (bound/input frequency ratio)” has its median near 0.7; the highest 2% begin near 6.5. The sample as a whole holds a higher share of the highest values than the screen did.
# B1: ENSMUSG00000043670.211|Diras1 (ssRNA)
# RNA: GGGAGUUCUACAGUCCGACGAUCGCUUCGAUAUCCGCAUGCUAGUGCCUGUGUGUGUGGAUGGGUGUGUGUCUGUCUUGGGAUGGGGUGUUCUUGCACCACUUUGUGUUCUUAGUGAGACCACAGUGUAAGUGGCCGUGUGUGUGUGUGGGGGGGGGCACCUAGACAUUGUGGUGUGUCUGUAUGGCUCUGUGUUUUCAGGGGUGGGUGACACAGGCCUGUCUGAUGAGCACCAGGUCUGUUCCAGGCUGUGGCAAGCUGGCUCCUGGCUCAGAAGUGACAAAGCUGCAGUACAGAGGCCUCACUCUUGCGGUCGCACUAGUGUGGAAUUCUCGGGUGUCAAGG
# B2: ENSMUSG00000043670.215|Diras1 (ssRNA)
# RNA: GGGAGUUCUACAGUCCGACGAUCGCUUCGAUAUCCGCAUGCUAGUGUCUGUCUUGGGAUGGGGUGUUCUUGCACCACUUUGUGUUCUUAGUGAGACCACAGUGUAAGUGGCCGUGUGUGUGUGUGGGGGGGGGCACCUAGACAUUGUGGUGUGUCUGUAUGGCUCUGUGUUUUCAGGGGUGGGUGACACAGGCCUGUCUGAUGAGCACCAGGUCUGUUCCAGGCUGUGGCAAGCUGGCUCCUGGCUCAGAAGUGACAAAGCUGCAGUACAGAGGCCUCAGUGUGAGGUCAUCACCUCACAGUGCUCUUGCGGUCGCACUAGUGUGGAAUUCUCGGGUGUCAAGG
# B3: ENSMUSG00000043670.205|Diras1 (ssRNA)
# RNA: GGGAGUUCUACAGUCCGACGAUCGCUUCGAUAUCCGCAUGCUACACCCAGAUGAGGGUGACUUAGAAUUCUGUGUUUAUGUGCCUGUGUGUGUGGAUGGGUGUGUGUCUGUCUUGGGAUGGGGUGUUCUUGCACCACUUUGUGUUCUUAGUGAGACCACAGUGUAAGUGGCCGUGUGUGUGUGUGGGGGGGGGCACCUAGACAUUGUGGUGUGUCUGUAUGGCUCUGUGUUUUCAGGGGUGGGUGACACAGGCCUGUCUGAUGAGCACCAGGUCUGUUCCAGGCUGUGGCAAGCUGGCUCCUGCUCUUGCGGUCGCACUAGUGUGGAAUUCUCGGGUGUCAAGG
# B4: ENSMUSG00000043670.212|Diras1 (ssRNA)
# RNA: GGGAGUUCUACAGUCCGACGAUCGCUUCGAUAUCCGCAUGCUAGUGUGUGUGGAUGGGUGUGUGUCUGUCUUGGGAUGGGGUGUUCUUGCACCACUUUGUGUUCUUAGUGAGACCACAGUGUAAGUGGCCGUGUGUGUGUGUGGGGGGGGGCACCUAGACAUUGUGGUGUGUCUGUAUGGCUCUGUGUUUUCAGGGGUGGGUGACACAGGCCUGUCUGAUGAGCACCAGGUCUGUUCCAGGCUGUGGCAAGCUGGCUCCUGGCUCAGAAGUGACAAAGCUGCAGUACAGAGGCCUCAGUGUGACUCUUGCGGUCGCACUAGUGUGGAAUUCUCGGGUGUCAAGG
# B5: ENSMUSG00000031028.55|Tub (ssRNA)
# RNA: GGGAGUUCUACAGUCCGACGAUCGCUUCGAUAUCCGCAUGCUAUGUGCCCCAAGGUCAACACACAUGCCCAGUCCUGGGUCAGUCCCCUGCUGCAGUGGUGUUAUCACACCGGAAAGCCUCUUCACCUGGAGGUACAGAGGGAGAGGAAGCACAAGCCUGGCUGCUGUGGCUCAGCCAUCCACUCAGCCUACGAGUCAGAGACAGUGGGUGUCCCGGGAAGCAGGGGUACAGUGAGUGUGUGUGUAUGUACAGGGCACUCAAGCUGUAUGUAGAAAAAGCUCUGGUGGUCAGCAGAAAGCACUCUCUUGCGGUCGCACUAGUGUGGAAUUCUCGGGUGUCAAGG
# B6: ENSMUSG00000042529.483|Kcnj12 (ssRNA)
# RNA: GGGAGUUCUACAGUCCGACGAUCGCUUCGAUAUCCGCAUGCUAUCUCUUUGAAUGCUACUGUGUUGAGAUGUGCGUCUCACUGGCCUCUGCCUGCCUCUCCCGCCUGCGGAGCACUUACACUUCCUGGGGCCCCUGCAGCUGGACCAUGUACAGGGCUCCCUGGGGCUUGUCCUCAGGGGCAGAGAAGGACAUGGUGGCAGCAGCACUGAGAACAGGAGCAUGGCCUCUCUCAGACCCCAGGGCAGUCAUUCAGUCUUUUCCAUGGACACUCCCCACCGCUCCACAUACUGCCUCCGCCUCAUCUCUUGCGGUCGCACUAGUGUGGAAUUCUCGGGUGUCAAGG
# B7: ENSMUSG00000061578.627|Ksr2 (ssRNA)
# RNA: GGGAGUUCUACAGUCCGACGAUCGCUUCGAUAUCCGCAUGCUAAGGGAGCAACCUAUAGGAAAUGCAAAGGCUUAGAGGGGACGGACAGCUCCCUGACCCUGGAUGGCCAGGAAUGGUGCUAGCUAGGGUGUGAGCCAAGCCCUUGAGGCUACUGUGAGUUAUGAGAUGUGUCCAACCCUCAGCCCACAGACUGCAUAUGCCCCAGGACAGCUGUGAAGGUGACCCAAUACAAAAUCGUAAACUAACUUAAAACCAUUAAGGGUUUUUGUUUUGUUGUUGUUUGCUGGCUUUUUGUUUUUUGGCUCUUGCGGUCGCACUAGUGUGGAAUUCUCGGGUGUCAAGG
# B8: ENSMUSG00000042529.54|Kcnj12|94:101;234:238 (ssRNA)
# RNA: GGGAGUUCUACAGUCCGACGAUCGCUUCGAUAUCCGCAUGCUAGCAAGGAGGUGACUUCUUGGGGUAGGGUUGCUCAGGAGUUAGGGACUCUGCUGGAGGCCUUAGGUGCAGGUCCCAGCCCCGGUGGGAGGAGGCACACAUACUACACUUCAUUGGUUUUUAACUUGGGCAAGACUGUUUACAAACAAAAACAAACAAACAAACAAUCAAAAAAAAAACCCACCCCACAAAACACAAGAAAACAUUAACAGGUGGUUCAAUUUUUAAAAUUCCUGCACACGGGACAGUUGGAAUUCUACUCACUCUUGCGGUCGCACUAGUGUGGAAUUCUCGGGUGUCAAGG
# B9: ENSMUSG00000042529.244|Kcnj12|181:185 (ssRNA)
# RNA: GGGAGUUCUACAGUCCGACGAUCGCUUCGAUAUCCGCAUGCUAAGAUAGGCUGGCUCCCAGGCACCUUGCUUCAGAUUCCAUGCUAAUUUCUAAUCUAGGAGAUUCCCCUAGGACCCGCUGCAGAGGCAUGGGCUCCUCUGUGGUCCUGGCCAGACCUCUGCCCCCAAAUCUCACUGACUGUUCUAGCCUUGGCCUUGGGGCCUAAGGGUGCAUUCAGCCUGGCACACCUUACCUGCCACUCACCUCUCUAUCUAGUUGUCGAGUCUAGGGAAGGGCAGAGGGUGGGUCCUGGCCACUGGGUGCUCUUGCGGUCGCACUAGUGUGGAAUUCUCGGGUGUCAAGG
# B10: ENSMUSG00000031028.132|Tub|108:112;184:189 (ssRNA)
# RNA: GGGAGUUCUACAGUCCGACGAUCGCUUCGAUAUCCGCAUGCUAGGGGAUGAUAGGAGUCAUCCAGUAGACUCCCUACAUCAGGGCUCUCAGCAGCCCCAGCACAACACCUAUGACACACACACAGGAUCUAGGUCACCAUUCAAGUAAUGCAUACCUUCAGGAAGAAUGUCCUCUCUGGGAAGACUCAGCUCCCAUUAUUGCCAGCAUGCCAUGAUCAGUGAGGGCACACACCCAUGCUUAGGGGGAUGGCGCAGGGUGAGGGGAGCAGAGGAUAUUUUAGGGCCACAAGAGCUCAGAGGUAGCUCUUGCGGUCGCACUAGUGUGGAAUUCUCGGGUGUCAAGG
# B11: ENSMUSG00000032194.60|Kank2 (ssRNA)
# RNA: GGGAGUUCUACAGUCCGACGAUCGCUUCGAUAUCCGCAUGCUAAGGGGGGGCAAGAAGAGAAAAUACUGUAUUCUUGAGUCAUUGUUAGGGGAUGGGAGGGGUCAGAAUUCAGUUGCUAAAUUUGAAUGUCACUGGAAUGUUACAGUGUCUAUUGUCUCCUCAUCUUUACAGCAGGUCUCCACAAAGCCUGCUCACCACCCUUUGUCACCUCAUUUCAUUGUCUAGUGUACAAUAGGGUCUUGUCCACUGCCCUCCACCUCCAGACUGUGUCUUCAGGGCCUGGGGUGUCUCUUGUGAUUGCUCUCUUGCGGUCGCACUAGUGUGGAAUUCUCGGGUGUCAAGG
# Molecular target: TDP-43 (Homo sapiens, UniProt Q13148 1-414)
# Sequence (Q13148 whole entry): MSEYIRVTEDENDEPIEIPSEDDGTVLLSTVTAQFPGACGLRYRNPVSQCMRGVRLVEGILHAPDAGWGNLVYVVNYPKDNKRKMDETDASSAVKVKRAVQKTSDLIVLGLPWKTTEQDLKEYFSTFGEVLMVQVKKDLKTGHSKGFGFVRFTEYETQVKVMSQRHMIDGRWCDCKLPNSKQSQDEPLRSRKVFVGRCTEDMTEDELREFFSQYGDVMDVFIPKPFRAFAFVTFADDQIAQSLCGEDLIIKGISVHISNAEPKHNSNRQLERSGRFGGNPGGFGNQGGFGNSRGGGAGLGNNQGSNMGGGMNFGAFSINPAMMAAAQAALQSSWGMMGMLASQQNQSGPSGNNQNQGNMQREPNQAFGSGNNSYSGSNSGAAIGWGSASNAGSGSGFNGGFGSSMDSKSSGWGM
# Assay: RNA Bind-n-Seq with designed 260-mer pool; 25 mM Tris-HCl, 150 mM KCl, 3 mM MgCl2, BSA (printed 500 mg/mL), 20 units/mL SUPERase IN; pH not stated; 500 nM RNA pool, 1 h, 4 C; TDP-43 5, 50, 500 nM; high values mean tight binding
# Details: protein: recombinant; tags: SBP (GST cleaved off with PreScission; pGEX-GST-SBP)
# In short: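 Streptavidin beads captured recombinant SBP-tagged TDP-43 at 5, 50 or 500 nM, and the beads were incubated for 1 h at 4 °C with 500 nM of an in vitro-transcribed pool of 260-nt 3′ UTR oligos in 25 mM Tris-HCl, 150 mM KCl, 3 mM MgCl2, BSA and SUPERase IN. After washing, bound RNA was eluted with biotin, reverse transcribed, PCR-amplified and sequenced. Binding is reported as R, the mapped-read-normalized abundance of each oligo in the bound sample divided by its abundance in the input. Two independent protein batches served as duplicates.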
row,Binder,binding signal
1,B1,5.36 R (bound/input frequency ratio)
2,B2,3.25 R (bound/input frequency ratio)
3,B3,7.36 R (bound/input frequency ratio)
4,B4,6.14 R (bound/input frequency ratio)
5,B5,0.773 R (bound/input frequency ratio)
6,B6,0.21 R (bound/input frequency ratio)
7,B7,0.542 R (bound/input frequency ratio)
8,B8,0.46 R (bound/input frequency ratio)
9,B9,1.24 R (bound/input frequency ratio)
10,B10,0.891 R (bound/input frequency ratio)
11,B11,2.47 R (bound/input frequency ratio)
